# Legend:
# [1] = target: Platelet-derived growth factor receptor beta (Homo sapiens) (UniProt P09619); settings: at 1 µM;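 further: each value is a mean percent inhibition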
# [2] = target: Tyrosine-protein kinase FRK (Homo sapiens) (UniProt P42685); settings: at 0.1 µM
# [3] = target: Tyrosine-protein kinase FRK (Homo sapiens) (UniProt P42685); settings: at 1 µM
# [4] = target: Protein-tyrosine kinase 2-beta (Homo sapiens) (UniProt Q14289); settings: at 0.1 µM
# [5] = target: Protein-tyrosine kinase 2-beta (Homo sapiens) (UniProt Q14289); settings: at 1 µM
# [6] = target: Proto-oncogene tyrosine-protein kinase receptor Ret (Homo sapiens) (UniProt P07949); settings: at 0.1 µM
# Sequence of Proto-oncogene tyrosine-protein kinase receptor Ret (Homo sapiens) (P07949 whole entry): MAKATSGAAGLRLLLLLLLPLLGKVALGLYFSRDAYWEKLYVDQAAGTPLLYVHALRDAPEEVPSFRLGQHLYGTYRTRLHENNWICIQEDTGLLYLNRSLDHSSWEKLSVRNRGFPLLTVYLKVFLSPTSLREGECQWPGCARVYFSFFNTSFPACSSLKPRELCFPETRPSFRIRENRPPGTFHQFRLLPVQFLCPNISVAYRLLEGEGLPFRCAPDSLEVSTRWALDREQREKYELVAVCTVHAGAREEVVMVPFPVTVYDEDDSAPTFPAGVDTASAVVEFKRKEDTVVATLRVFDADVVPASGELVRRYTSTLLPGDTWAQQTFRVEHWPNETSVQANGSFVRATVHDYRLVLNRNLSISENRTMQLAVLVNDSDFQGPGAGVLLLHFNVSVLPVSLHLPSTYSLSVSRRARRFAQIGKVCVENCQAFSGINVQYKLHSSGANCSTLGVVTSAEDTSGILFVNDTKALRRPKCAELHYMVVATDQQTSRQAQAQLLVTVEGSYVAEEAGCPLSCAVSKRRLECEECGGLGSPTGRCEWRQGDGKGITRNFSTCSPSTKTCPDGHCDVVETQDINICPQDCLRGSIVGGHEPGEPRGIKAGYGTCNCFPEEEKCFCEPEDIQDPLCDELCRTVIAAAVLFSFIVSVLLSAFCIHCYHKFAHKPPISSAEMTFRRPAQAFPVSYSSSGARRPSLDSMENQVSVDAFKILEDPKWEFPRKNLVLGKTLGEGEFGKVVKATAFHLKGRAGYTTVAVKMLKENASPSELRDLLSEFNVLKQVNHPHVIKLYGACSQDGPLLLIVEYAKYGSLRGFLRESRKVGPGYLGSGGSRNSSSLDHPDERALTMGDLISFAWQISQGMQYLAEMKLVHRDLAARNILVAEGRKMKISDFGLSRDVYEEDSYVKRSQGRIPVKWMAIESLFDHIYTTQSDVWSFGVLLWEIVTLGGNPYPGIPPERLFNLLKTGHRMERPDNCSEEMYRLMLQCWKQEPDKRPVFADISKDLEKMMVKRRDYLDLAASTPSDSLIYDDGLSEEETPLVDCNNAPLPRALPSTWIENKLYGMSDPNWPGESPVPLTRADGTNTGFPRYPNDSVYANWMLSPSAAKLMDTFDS
# [7] = target: Proto-oncogene tyrosine-protein kinase receptor Ret (Homo sapiens) (UniProt P07949); settings: at 1 µM
# [8] = test system: Proto-oncogene tyrosine-protein kinase receptor Ret (Homo sapiens), P07949 [V804L]; settings: at 0.1 µM
# Sequence of Proto-oncogene tyrosine-protein kinase receptor Ret (Homo sapiens), P07949 [V804L] (P07949 whole entry V804L): as the sequence (P07949 whole entry) above, with V804L counted along it
# [9] = test system: Proto-oncogene tyrosine-protein kinase receptor Ret (Homo sapiens), P07949 [V804L]; settings: at 1 µM
# [10] = test system: Proto-oncogene tyrosine-protein kinase receptor Ret (Homo sapiens), P07949 [Y791F]; settings: at 0.1 µM
# Sequence of Proto-oncogene tyrosine-protein kinase receptor Ret (Homo sapiens), P07949 [Y791F] (P07949 whole entry Y791F): as the sequence (P07949 whole entry) above, with Y791F counted along it
# [11] = test system: Proto-oncogene tyrosine-protein kinase receptor Ret (Homo sapiens), P07949 [Y791F]; settings: at 1 µM
# [12] = target: Macrophage-stimulating protein receptor (Homo sapiens) (UniProt Q04912); settings: at 0.1 µM
# Sequence of Macrophage-stimulating protein receptor (Homo sapiens) (Q04912 25-304 limits assumed): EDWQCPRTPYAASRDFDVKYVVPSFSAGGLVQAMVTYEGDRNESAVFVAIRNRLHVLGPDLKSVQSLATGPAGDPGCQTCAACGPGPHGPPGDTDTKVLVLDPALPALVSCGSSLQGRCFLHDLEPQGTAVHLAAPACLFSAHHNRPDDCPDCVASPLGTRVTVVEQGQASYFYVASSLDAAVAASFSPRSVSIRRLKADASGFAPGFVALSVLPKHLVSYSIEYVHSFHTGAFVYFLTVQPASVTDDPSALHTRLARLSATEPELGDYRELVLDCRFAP
# Sequence of Macrophage-stimulating protein receptor (Homo sapiens) (Q04912 310-1400 limits assumed): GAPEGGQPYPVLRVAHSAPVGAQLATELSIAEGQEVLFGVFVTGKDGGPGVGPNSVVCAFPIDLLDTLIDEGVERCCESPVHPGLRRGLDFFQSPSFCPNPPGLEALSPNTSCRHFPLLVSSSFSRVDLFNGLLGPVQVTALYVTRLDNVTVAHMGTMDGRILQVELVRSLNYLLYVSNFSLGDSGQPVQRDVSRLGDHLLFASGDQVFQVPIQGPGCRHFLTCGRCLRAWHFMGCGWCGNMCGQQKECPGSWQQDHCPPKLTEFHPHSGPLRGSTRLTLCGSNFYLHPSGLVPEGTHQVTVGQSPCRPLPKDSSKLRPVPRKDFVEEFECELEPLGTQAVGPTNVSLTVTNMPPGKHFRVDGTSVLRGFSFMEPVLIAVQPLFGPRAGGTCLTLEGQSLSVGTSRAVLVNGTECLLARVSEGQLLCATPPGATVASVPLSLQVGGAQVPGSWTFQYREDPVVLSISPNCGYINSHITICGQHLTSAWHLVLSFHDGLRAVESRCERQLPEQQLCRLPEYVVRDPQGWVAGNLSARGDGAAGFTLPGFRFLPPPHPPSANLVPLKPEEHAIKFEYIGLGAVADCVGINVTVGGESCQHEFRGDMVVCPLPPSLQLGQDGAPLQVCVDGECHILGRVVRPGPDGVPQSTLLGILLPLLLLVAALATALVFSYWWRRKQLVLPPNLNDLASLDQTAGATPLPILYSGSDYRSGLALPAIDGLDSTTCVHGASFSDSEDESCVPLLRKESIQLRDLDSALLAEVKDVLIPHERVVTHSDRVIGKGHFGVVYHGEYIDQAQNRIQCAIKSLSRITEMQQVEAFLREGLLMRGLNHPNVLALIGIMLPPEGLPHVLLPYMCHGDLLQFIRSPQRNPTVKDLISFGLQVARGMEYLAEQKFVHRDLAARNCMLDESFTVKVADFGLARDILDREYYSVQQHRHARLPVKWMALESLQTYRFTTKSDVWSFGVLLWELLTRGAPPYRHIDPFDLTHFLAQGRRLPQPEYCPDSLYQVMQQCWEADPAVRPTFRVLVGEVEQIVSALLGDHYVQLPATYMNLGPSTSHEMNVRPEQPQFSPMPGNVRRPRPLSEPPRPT
# [13] = target: Macrophage-stimulating protein receptor (Homo sapiens) (UniProt Q04912); settings: at 1 µM
# [14] = target: Proto-oncogene tyrosine-protein kinase ROS (Homo sapiens) (UniProt P08922); settings: at 0.1 µM
# [15] = target: Proto-oncogene tyrosine-protein kinase ROS (Homo sapiens) (UniProt P08922); settings: at 1 µM
# [16] = target: Proto-oncogene tyrosine-protein kinase Src (Homo sapiens) (UniProt P12931); settings: at 0.1 µM
# Sequence of Proto-oncogene tyrosine-protein kinase Src (Homo sapiens) (P12931 2-536 limits assumed): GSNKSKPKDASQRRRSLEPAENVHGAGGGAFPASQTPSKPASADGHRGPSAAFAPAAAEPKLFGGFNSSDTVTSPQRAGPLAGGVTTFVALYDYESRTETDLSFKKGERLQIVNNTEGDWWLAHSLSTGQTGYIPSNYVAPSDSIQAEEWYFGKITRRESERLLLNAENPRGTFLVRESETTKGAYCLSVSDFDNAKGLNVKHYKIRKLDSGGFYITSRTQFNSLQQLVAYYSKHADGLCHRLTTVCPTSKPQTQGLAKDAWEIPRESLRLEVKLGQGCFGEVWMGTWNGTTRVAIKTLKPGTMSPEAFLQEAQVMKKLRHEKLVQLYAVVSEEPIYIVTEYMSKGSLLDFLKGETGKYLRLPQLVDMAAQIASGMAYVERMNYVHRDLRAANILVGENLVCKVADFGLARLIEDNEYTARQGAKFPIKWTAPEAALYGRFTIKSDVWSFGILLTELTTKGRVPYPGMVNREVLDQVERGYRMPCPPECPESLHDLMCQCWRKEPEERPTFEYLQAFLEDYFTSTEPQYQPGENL
# [17] = target: Proto-oncogene tyrosine-protein kinase Src (Homo sapiens) (UniProt P12931); settings: at 1 µM
# [18] = target: Tyrosine-protein kinase Srms (Homo sapiens) (UniProt Q9H3Y6); settings: at 0.1 µM
# Sequence of Tyrosine-protein kinase Srms (Homo sapiens) (Q9H3Y6 whole entry): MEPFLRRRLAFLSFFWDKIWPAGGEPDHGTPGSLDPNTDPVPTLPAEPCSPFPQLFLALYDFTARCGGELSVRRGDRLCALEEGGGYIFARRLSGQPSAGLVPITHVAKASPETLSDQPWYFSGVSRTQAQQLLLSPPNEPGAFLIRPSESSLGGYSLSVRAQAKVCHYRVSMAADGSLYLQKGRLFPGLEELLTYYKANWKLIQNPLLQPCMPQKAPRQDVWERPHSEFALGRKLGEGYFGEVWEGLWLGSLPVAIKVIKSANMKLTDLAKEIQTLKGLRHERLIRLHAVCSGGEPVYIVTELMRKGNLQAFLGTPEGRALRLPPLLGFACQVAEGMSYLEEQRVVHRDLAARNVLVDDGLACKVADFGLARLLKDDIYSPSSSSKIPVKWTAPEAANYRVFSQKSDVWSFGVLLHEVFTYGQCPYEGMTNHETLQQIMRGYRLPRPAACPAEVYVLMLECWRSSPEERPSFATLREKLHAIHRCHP
# [19] = target: Tyrosine-protein kinase Srms (Homo sapiens) (UniProt Q9H3Y6); settings: at 1 µM
# [20] = target: Tyrosine-protein kinase SYK (Homo sapiens) (UniProt P43405); settings: at 0.1 µM;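 further: reported percentages are mean inhibition values for SYK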
# Sequence of Protein-tyrosine kinase 2-beta (Homo sapiens) (Q14289 whole entry, looked up): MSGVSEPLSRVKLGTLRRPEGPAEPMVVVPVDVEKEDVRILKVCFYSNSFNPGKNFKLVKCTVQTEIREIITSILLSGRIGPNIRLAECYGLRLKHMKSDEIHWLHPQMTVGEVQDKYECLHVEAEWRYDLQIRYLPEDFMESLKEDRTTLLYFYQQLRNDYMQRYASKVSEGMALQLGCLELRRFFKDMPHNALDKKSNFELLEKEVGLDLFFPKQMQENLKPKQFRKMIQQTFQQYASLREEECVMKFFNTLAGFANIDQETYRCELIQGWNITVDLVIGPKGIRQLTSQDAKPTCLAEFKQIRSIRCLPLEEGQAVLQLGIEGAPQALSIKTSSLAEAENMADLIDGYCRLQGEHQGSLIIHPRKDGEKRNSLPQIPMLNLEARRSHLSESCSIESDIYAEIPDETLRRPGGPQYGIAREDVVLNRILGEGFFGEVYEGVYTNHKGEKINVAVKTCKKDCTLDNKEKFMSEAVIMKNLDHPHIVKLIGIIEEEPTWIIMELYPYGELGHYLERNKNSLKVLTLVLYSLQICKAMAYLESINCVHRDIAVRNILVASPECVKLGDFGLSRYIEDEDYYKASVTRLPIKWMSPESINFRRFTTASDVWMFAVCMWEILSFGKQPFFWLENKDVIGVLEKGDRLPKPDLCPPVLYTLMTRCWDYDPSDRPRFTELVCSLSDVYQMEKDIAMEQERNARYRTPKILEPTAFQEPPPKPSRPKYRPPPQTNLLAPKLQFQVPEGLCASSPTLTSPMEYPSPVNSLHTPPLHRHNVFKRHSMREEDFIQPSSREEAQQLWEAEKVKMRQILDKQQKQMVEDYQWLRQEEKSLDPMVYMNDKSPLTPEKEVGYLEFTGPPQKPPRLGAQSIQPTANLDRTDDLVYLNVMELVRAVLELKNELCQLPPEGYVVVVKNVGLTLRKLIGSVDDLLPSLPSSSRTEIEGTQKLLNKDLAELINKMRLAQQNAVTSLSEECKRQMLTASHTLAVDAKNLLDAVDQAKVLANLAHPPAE
Structure (SMILES),inhibition [1] [%],inhibition [2] [%],inhibition [3] [%],inhibition [4] [%],inhibition [5] [%],inhibition [6] [%],inhibition [7] [%],inhibition [8] [%],inhibition [9] [%],inhibition [10] [%],inhibition [11] [%],inhibition [12] [%],inhibition [13] [%],inhibition [14] [%],inhibition [15] [%],inhibition [16] [%],inhibition [17] [%],inhibition [18] [%],inhibition [19] [%],inhibition [20] [%]
NC(=O)c1sc(-n2cnc3ccccc32)cc1OCc1ccccc1Br,14.4,2.57,3.29,7.34,6.52,9.37,12.7,3.43,5.79,5.9,15.3,9.12,9.57,7.48,10.1,7.25,12.9,-2.72,-2.44,0.26
N#Cc1c(NC(=O)c2ccccc2F)sc2c1CCCC2,3.62,-0.85,-1.09,,-8.67,-2,3.21,0.24,2.29,-0.3,1.78,-0.97,-3.33,1.04,0.32,-4.11,-4.48,2.55,1.79,0.7
CCOc1nccc2c1nc(-c1nonc1N)n2CC,20.2,1.66,-0.64,5.11,7.29,5.47,12.3,8.5,20.2,9.76,28.7,10,5.31,5.15,11.8,,5.71,3.59,5.69,1.77
O=C(Nc1ccc(Oc2ccc3[nH]c(NC(=O)c4ccco4)nc3c2)cc1)Nc1cc(C(F)(F)F)ccc1F,58.3,0.19,2.9,0.95,12.9,77.7,84.2,45.6,75.7,50.9,82.3,-2.7,17.2,0.05,11.1,7.67,37,3.74,-0.11,1.01
Nc1nccc(-c2c(-c3ccc(F)cc3)nn3cc(C(F)(F)F)ccc23)n1,2.13,-1.38,1.04,,,2.76,-0.03,0.95,0.97,-0.45,3.56,1.05,-2.78,4.58,2.24,1.35,1.39,0.31,-1.94,-0.75
NS(=O)(=O)c1ccc(-c2cc3ccncc3cc2OCc2ccccc2)cc1,8.53,2,1.07,7.81,13.4,2.04,8.69,2.23,5.47,5.72,8.79,3.44,8.77,5.03,11,-0.21,6.83,0.62,1.62,2.96
Cc1ccc2c(c1)/C(=N/Nc1ccc(S(N)(=O)=O)cc1)C(=O)N2,31.7,-0.61,0.7,1.76,0.28,3.85,18.8,7.64,35.4,8.06,18.2,-3.95,-1.57,2.42,4.27,0.59,6.44,-1.38,-2.68,2.17
Cc1ccc(Nc2ccnc(Nc3cccc(C(N)=O)c3)n2)cc1O,79.7,48.6,87.6,9.71,47.8,73.5,85.7,11.7,49.7,74.6,88.7,0.19,13.3,17.4,61.4,78.3,90.7,10.8,41,-7.65
CCS(=O)(=O)c1ccc(OC)c(Nc2nccc(N(C)c3ccc4c(C)n[nH]c4c3)n2)c1,70.9,20.6,70.2,4,19,64.8,83.5,4.04,8.57,58.1,80.2,2.28,11.8,12.1,51.3,42.5,81.2,11.4,50.3,-1.92
CCn1c(-c2nonc2N)nc2ccc(F)cc21,4.28,2.61,1.89,,,6.24,5.07,3.33,15.8,6.33,11.3,0.5,6.19,5.7,8.6,4.3,9.9,-2.63,-0.49,3.17
COC(=O)c1cncc(/C=C/c2c(C)cc(O)cc2C)c1,36.7,2.26,6.54,9.3,10.1,2.45,5.3,2.74,7.8,0.65,15.2,-3.36,7.09,,6.7,11.8,38.2,0.39,12.7,-5.74
CC(C)c1ccc(Nc2nccc(-c3cnn4ncccc34)n2)cc1,40.8,0.49,1.12,12,45.8,6.8,14.4,4.06,10.1,5.09,13.4,1.98,16.8,19.2,62.4,1.55,13.4,1.68,3.15,-6.64
COc1cc(Nc2nccc(-c3cnn4ncccc34)n2)cc(OC)c1,84.5,1.76,5.05,38.9,95.9,9.58,25.4,6.17,33.5,4.62,33.6,4,22.3,57,87,17.1,63.9,0.34,6.85,-0.4
COc1ccc2ncnc(Nc3ccc(OCc4ccccc4)cc3)c2c1,7.02,0.42,0.42,-1.91,5.66,3.22,5.23,0.54,7.26,4.16,11.5,2.03,4.46,1.06,3.14,2.84,8.82,-1.19,0.6,-3.74
c1ccc(Cc2nc3ccc(Nc4ncnc5ccccc45)cc3[nH]2)cc1,14.8,2.62,0.81,2.62,13.4,4.63,9.44,2.59,9.82,3.35,6.8,4.08,5.82,4.22,,0.79,12.8,-1.79,-2.82,8.94
CN(C)c1cc2c(Nc3ccc4c(cnn4Cc4ccccc4)c3)ncnc2cn1,7.75,1.92,2.5,4.48,5.1,1.87,13.6,3.56,0.35,5.78,34.4,1.53,0.62,2.34,2.03,3.91,13.1,-0.2,1.29,0.89
COc1cccc(-n2ncc3c(N/N=C/c4ccc(S(C)(=O)=O)cc4)ncnc32)c1,78.1,0.47,3.05,3.04,5.9,11.4,30.7,4.8,8.24,14.1,26.7,29.4,44.3,7.29,27.2,56.5,77.4,4.95,17.8,-2.46
CCn1c(-c2nonc2N)nc2c(C#CC(C)(C)O)nc(OCCNC)cc21,24.2,3.46,3.09,8.7,10.6,8.91,23.6,2.4,4.07,7.43,28.9,6.88,,6.88,6.96,8.38,11.9,-1.55,-2.34,1.27
Cc1cc(Cl)cc2c1NC(=O)C2=NNc1ccc(S(N)(=O)=O)cc1,6.52,1.54,3.32,,,2.45,-0.28,3.83,7.51,-0.41,11,0.92,0.34,2.22,3.14,5.04,5.85,-1.17,-2.07,-4.26
Cc1cc(O)cc(C)c1/C=C/c1cncc(C(=O)N(C)C)c1,10,-0.14,1.73,5.04,3.05,8.48,11.8,6.64,9.06,8.23,11.9,4.1,11,3.04,7.84,1.66,7.43,0.98,1.27,-1.67
COc1ccc(-c2nn3ncccc3c2-c2ccnc(Nc3cccc(C(F)(F)F)c3)n2)cc1,5.95,1.12,2.91,6.13,6.4,2.63,,2.06,3.74,3.38,6.6,0.53,-3.48,2.58,4.13,6.2,10,-1.6,1.75,-1.06
CN(C)C(=O)O[C@H]1CN[C@H](C#Cc2cc3ncnc(Nc4ccc(OCc5cccc(F)c5)c(Cl)c4)c3s2)C1,6.43,1.37,1.4,6.18,3.98,4.97,19.5,3.2,4.12,3.68,9.1,1.31,5.82,4.25,4.65,3.86,6.56,0.59,0.93,-7.75
